Lassa entry inh = qHTS for Inhibitors of binding or entry into cells for Lassa Virus | 1.2% of 300,000 active | Lassa virus pseudotype entry inhibition, cell reporter | AID 540256, 2011 | Potency, µM (doses to about 37.9 µM), for inactives: at the top dose activity change, negative = inhibition, actives largely listed as inhibitors; calls by dose curve; tested in HEK293 cells; further: potency means the concentration at half of the fitted maximal effect; nearly all actives have a fitted effect of over 50% in size
Marburg entry inh = qHTS for inhibitors of binding or entry into cells for Marburg Virus; AID 540276, 2011; Potency, µM (series often up to 37.8 µM), without a hit: top-dose activity change, negative = inhibition, actives largely listed as inhibitors; Marburg virus pseudotyped entry inhibition, cell reporter; 1.8% of 300,000 active; calls by dose curve; tested in HEK293 cells; further: potency means the concentration at half of the fitted maximal effect
HCMV inh = qHTS Assay for inhibitors of the human cytomegalovirus (HCMV); HFF cells, HCMV-luciferase reporter, 72 h; hits give low values; activity change, negative = inhibition, % at 57.5 µM; 4.5% of 410,000 active; in the data active means activity change below about -60%; inconclusive means no clear call, values can overlap the other calls; inactive means above about -39%
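Inhibition of viral replication was scored as loss of reporter luminescence in HFFs infected with HCMV-luciferase (MOI 1 PFU/cell) for 72 h; compounds tested at 2 doses, normalized to buffer and Salinomycin controls.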
VACV Venus inh = qHTS for Stage-Specific Inhibitors of Vaccinia Orthopoxvirus: Venus Reporter Primary qHTS. Vaccinia virus Venus reporter expression, fluorescence. 0.46% of 330,000 active. Potency, µM (titrated, usually from 36.5 µM), without a hit: top-dose activity change, negative = inhibition, hits mostly inhibitors; calls by dose curve; tested in A549 cells; further: potency means the concentration at half of the fitted maximal effect; nearly all actives have a fitted effect of over 30% in size
VACV mCherry inh = qHTS for Stage-Specific Inhibitors of Vaccinia Orthopoxvirus: mCherry Reporter Primary qHTS; Vaccinia virus mCherry reporter infection, fluorescence; Potency, µM (highest dose often 36.5 µM), for inactives: at the highest dose activity change, negative = inhibition, actives largely listed as inhibitors; 0.63% of 310,000 active; AID 720579, 2013; calls by dose curve; tested in A549 cells; further: potency means the concentration at half of the fitted maximal effect; nearly all actives have a fitted effect of over 35% in size
HCV inh = qHTS Assay for Inhibitors of Hepatitis C Virus (HCV); Huh7.5.1 HCVcc-Cre infection, luciferase reporter, 44 h; Potency, µM (top dose mostly 41.8 µM), for inactives: at the top dose activity change, negative = inhibition, usual class: inhibitors; 3.4% of 340,000 active; AID 651820, 2012; active means well fitted inhibition curve with a large enough effect; inconclusive means small, poorly fitted or top-dose-only effect, or another doubt; inactive means no such curve, though single readings can be large or run the other way; further: potency means the concentration at half of the fitted maximal effect
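Reporter virus HCVcc-Cre (~0.5 moi) infects cells exposed to compound; seeding density 1,000 cells/well with 4 h settling beforehand. Luminescence, 15 sec read, taken 44 h post-infection following a 15 min RT substrate incubation.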
The depositor's hits bear a star; i = inactive; ? = inconclusive; nt = no result shown; ! = not active in a repeat; [ ] = another dose, or the depositor's remark. Hits are enriched below; roughly 7.8% of the tested compounds scored in any of these assays. On the % scale 0 is the no-effect control and ±100 the full control effect.

SMILES	Lassa entry inh	Marburg entry inh	HCMV inh	VACV Venus inh	VACV mCherry inh	HCV inh
COc1cc(C(=O)Nc2ccc(S(=O)(=O)NC(C)C)cc2)cc(OC)c1OC	3%	24%	61	nt	nt	?
c1ccc(CSc2nnc(-c3ccncc3)o2)cc1	16%	?	-73*	nt	nt	-5%
CN(C)S(=O)(=O)c1cccc(NC(=O)c2cccc(S(=O)(=O)N3CCCCCC3)c2)c1	?	?	-61*	?	-27%	7.9µM*
S=C(Nc1cccc(Br)c1)c1ccccc1	?	9%	-74*	nt	nt	-11%
CCN(c1ccccc1)S(=O)(=O)c1ccc(OC)c(OC)c1	1%	-15%	-17	nt	nt	14%
CC(C)(C)c1ccc(/C=N/NC(=O)Cc2c[nH]c3ccccc23)cc1	?	15µM*	52	nt	nt	?
O=C(NC1CCCCCC1)C1CCN(C(=O)N2CCOc3ccc(Cl)cc32)CC1	?	nt	10	-21%	-11%	nt
O=C(CCCc1ccccc1)c1ccc2c(c1)OCCO2	?	0.46µM*	-91*	-1%	-15%	-19%
O=C(NCCc1ccccc1)c1ccc2c(c1)N(Cc1ccc(F)cc1Cl)C(=O)CS2	5%[46.1 µM]	?	-16	-1%	-3%	nt
O=C(NCC1CCCO1)C1=CC2=NC(=S)N(c3ccccc3)C(=O)C2C=C1 (stereo unspecified)	nt	-14%	nt	nt	nt	nt
O=C(CN1C(=O)COc2ccc(S(=O)(=O)N3CCOCC3)cc21)N1CCN(c2ccc(Cl)cc2)CC1	-5%[46.1 µM]	2%[46.1 µM]	-9	0%	7%	nt
Cn1c(Sc2ccc(Br)cc2)c(C=O)c2ccccc21	10µM*	?	-30	-29%	nt	?
Oc1c(C(c2ccco2)N2CCN(C(c3ccccc3)c3ccccc3)CC2)sc2ncnn12 (stereo unspecified)	nt	4%	-13	-19%	-7%	14µM*
O=C(Nc1c(C(=O)N2CCN(c3ccccc3F)CC2)oc2ccccc12)c1ccc(Br)o1	-1%[46.1 µM]	?	-31	-7%	-11%	nt
O=C1C(=O)N(Cc2cccnc2)[C@@H](c2ccccn2)/C1=C(/O)c1ccc(F)cc1	nt	22%	nt	nt	nt	nt
CC(=O)NC(=S)NNC(=O)CCc1ccccc1	nt	nt	-15	nt	nt	25%
O=C(CCCCCn1c(=S)[nH]c2ccc(N3CCOCC3)cc2c1=O)NCc1ccccc1	-7%	6%	-30	-11%	-26%	?
CN1CCc2cc(O)c(O)cc2C(c2ccccc2)C1 (stereo unspecified)	?	13µM*!	-25	-13%	i	?
Nc1nc(=S)c2[nH]cnc2[nH]1	nt	nt	-86*	?	?	1.3µM*
CCC(CO)Oc1cc(NCc2cccc(OC)c2)c2ncn(C(C)C)c2c1 (stereo unspecified)	nt	nt	-5	-9%	-22%	2µM*
Cc1ccc(N=Nc2ccc(C)cc2NC(=O)Nc2ccccc2F)cc1	nt	nt	-67*	-23%	-19%	?
Cc1cc(C)c2nc3sc(C(=O)N4CCOCC4)c(N)c3cc2c1	nt	nt	-94*	nt	nt	?
O=C(NC(=S)NNC(=O)c1ccccc1O)c1cccs1	?	?	?	-1%	?	8.9µM*
COc1ccc2c(c1)CCC[C@]1(C)O[C@@H]1C(=O)c1ccccc1O2	nt	nt	-19	nt	nt	nt
NNC(=O)c1cc2cc3ccccc3nc2s1	-20%	3%	-66*	nt	nt	25%
SMILES	Lassa entry inh	Marburg entry inh	HCMV inh	VACV Venus inh	VACV mCherry inh	HCV inh
COCCNc1cc(C)nc2c(-c3ccccc3OC)c(C)nn12	19%	0%	?	-12%	-14%	?
CC(=O)c1c(C)n(-c2cccc(C)c2)c2ccc(OC(=O)COc3ccccc3)cc12	-13%[46.1 µM]	-17%[46.1 µM]	-63*	-1%	-12%	nt
CC(N)=Nc1ccc([N+](=O)[O-])cc1	3%	19%	-5	-11%	-10%	11%
CCOc1ccccc1NC(=O)Cn1c(=O)n(-c2ccc(F)cc2)c(=O)c2c3c(sc21)CN(C(C)=O)CC3	nt	-21%[46.1 µM]	12	-1%	0%	nt
Cn1c(=O)c2c(SCC(=O)NCC3CCCO3)nc(-c3cccc(F)c3)nc2n(C)c1=O (stereo unspecified)	-5%[46.1 µM]	nt	6	-9%	0%	nt
CCN(CC)S(=O)(=O)c1ccc(C(=O)NC2CC(=O)N(c3ccc(OC)c(OC)c3)C2)cc1 (stereo unspecified)	5%[46.1 µM]	nt	13	-5%	-4%	nt
O=C(/C=C/c1c(F)cccc1Cl)c1ccc(O)cc1	nt	nt	-18	nt	nt	11µM*
Nc1c(N=Nc2ccc(-c3ccc(N=Nc4cc(S(=O)(=O)O)c5ccccc5c4N)cc3)cc2)cc(S(=O)(=O)O)c2ccccc12	?	14µM*	nt	nt	nt	nt
c1cncc(OC2CCN(Cc3ccc4c(c3)CN(Cc3ccc5c(c3)OCO5)CCO4)CC2)c1	nt	nt	nt	-8%	-7%	nt
CC(=O)NC(c1ccccc1)c1cc([N+](=O)[O-])c2cccnc2c1O (stereo unspecified)	?	?	25	?	?	?
Cc1ncc2c(c1CNC(=O)c1cncs1)CCN(C(=O)c1ccc(C(C)(C)C)cc1)C2	nt	nt	nt	?	i	nt
CC1=C(C(=O)Nc2ccc(C)cc2C)C(c2ccc(O)cc2)n2nc(SCC(=O)c3ccc(C)cc3)nc2N1 (stereo unspecified)	25%[46.1 µM]	nt	6	-6%	-10%	nt
CC(C)n1cc(/C=N/NC(=O)COc2cccc3cccnc23)c2ccccc21	?	10µM*	12	?	?	?
Clc1ccc(C(c2nnnn2C2CCCC2)N2CCN(c3nc4ccccc4s3)CC2)cc1 (stereo unspecified)	-14%	?	-27	5%	-4%	6%
COc1cccc([C@H]2Oc3ccc(OC)cc3C(=NO[C@@H](C)c3cn([C@H](CO)Cc4ccccc4)nn3)[C@H]2O)c1	nt	5%[14.2 µM]	nt	nt	nt	nt
